Among the test systems are MERTK; MET; MKK7; MKNK1; MKNK2; MLK2; MLK3; MRCKA; MST1R; MST4; MTOR; MUSK; MYLK2.
Holding throughout (conditions): concentration: 1 μM, replicates: in singlicate; n = 1
A further assay deals with T1, MINK.
T1 construct: gene MINK1

The next assay concerns T2, MLCK.
T2 construct: gene MYLK3

The subject of another assay is T3, MLK1.
T3 construct: gene MAP3K9

The next assay deals with T4, MRCKB.
T4 construct: gene CDC42BPB

In a further assay the test system is T5, MST1.
T5 construct: gene STK4

The test system of the next assay is T6, MST2.
T6 construct: gene STK3

The next assay deals with T7, MST3.
T7 construct: gene STK24
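Note: KINOMEscan kinase panel screen.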

On to `FC(F)(F)c1ccc(-c2cc(-c3c[nH]nc3-c3ccccn3)ccn2)cc1` [GW599550], for which the “%Inh” value in the assay on MERTK was determined as 0%; with MET, 14%; in the assay with MINK, 75%; in the assay with MKK7 it was 0%; in the assay with MKNK1, 7%; in the assay on MKNK2, 0%. The “%Inh” value with MLCK is listed as 7%; in the assay with MLK1, 10%; with MLK2, 0%; in the assay with MLK3, 21%; in the assay with MRCKA, 19%; in the assay with MRCKB, 0%. Besides, the “%Inh” value with MST1R is reported as 33%; with MST1 it was 17%; in the assay with MST2 it was 8%; in the assay on MST3, 8%; with MST4 it was 0%; with MTOR it was 13%. Also, the “%Inh” value in the assay on MUSK was found to be 14%; with MYLK2, 13%.

In the case of `Cl.Cl.c1ccc(-c2cc3ccncc3cc2OC2CCNCC2)cc1` [GSK1122999], the “%Inh” value is 46% in the assay on MERTK; 0% in the assay with MET; 6% in the assay with MINK; 0% in the assay on MKK7; 29% in the assay on MKNK1; 4% with MKNK2. In addition, the “%Inh” value in the assay with MLCK is reported as 10%; in the assay with MLK1, 0%; in the assay with MLK2, 0%; in the assay with MLK3 it was 23%; in the assay on MRCKA, 52%; in the assay on MRCKB, 17%. Besides, the “%Inh” value amounted to 53% in the assay with MST1R; 21% with MST1; 6% with MST2; 12% in the assay with MST3; 0% in the assay with MST4; 12% in the assay with MTOR. Also, the “%Inh” value in the assay with MUSK amounted to 13%; in the assay on MYLK2, 20%.

`CN1CCC(n2cnc(-c3ccc(F)cc3)c2-c2ccnc(NC3CCNCC3)n2)CC1` [SB-229482]: the “%Inh” value in the assay with MERTK is listed as 0%; with MET it was 0%; in the assay with MINK, 0%; with MKK7 it was 11%; in the assay with MKNK1, 0%; in the assay on MKNK2, 32%. Further, the “%Inh” value came to 0% with MLCK; 38% in the assay on MLK1; 5% in the assay with MLK2; 0% in the assay with MLK3; 6% in the assay with MRCKA; 0% in the assay on MRCKB. Besides, the “%Inh” value in the assay with MST1R stood at 33%; in the assay with MST1, 3%; in the assay on MST2 it was 24%; in the assay on MST3, 0%; in the assay on MST4 it was 0%; with MTOR, 0%. Also, the “%Inh” value in the assay with MUSK is 0%; in the assay with MYLK2 it was 21%.

Consider `FC(F)(F)c1ccc(-c2nn3ncccc3c2-c2ccnc(Nc3cccc(C(F)(F)F)c3)n2)cc1` [GW828205], for which the “%Inh” value in the assay on MERTK was 1%; in the assay on MET, 21%; with MINK, 12%; in the assay on MKK7, 0%; in the assay on MKNK1 it was 0%; with MKNK2, 0%. For the same compound, the “%Inh” value came to 0% in the assay on MLCK; 4% with MLK1; 0% with MLK2; 0% in the assay on MLK3; 31% in the assay with MRCKA; 17% in the assay with MRCKB. Moreover, the “%Inh” value in the assay with MST1R turned out to be 0%; in the assay with MST1, 0%; in the assay on MST2 it was 21%; with MST3, 0%; in the assay with MST4 it was 0%; in the assay with MTOR, 0%. Further, the “%Inh” value in the assay with MUSK and in the assay on MYLK2 was 0% in each case.

Take `CC(=O)Nc1n[nH]c2ncc(-c3ccccc3)cc12` [SB-548492]: the “%Inh” value in the assay with MERTK was 37%; in the assay on MET, 4%; in the assay with MINK, 30%; in the assay on MKK7 it was 2%; with MKNK1, 0%; in the assay with MKNK2, 62%. The “%Inh” value with MLCK turned out to be 0%; in the assay with MLK1, 8%; with MLK2, 6%; in the assay on MLK3, 3%; in the assay with MRCKA, 0%; in the assay on MRCKB it was 10%. Besides, the “%Inh” value was found to be 41% in the assay with MST1R; 0% in the assay with MST1; 1% with MST2; 5% in the assay with MST3; 15% with MST4; 6% in the assay on MTOR. Further, the “%Inh” value in the assay on MUSK is 9%; in the assay on MYLK2, 37%.

As for `Cc1ccc(C)c(NC(=O)NCCNc2ccnc(Nc3ccc(F)cc3)n2)c1` [GSK1379878], the “%Inh” value in the assay on MERTK was 2%; in the assay on MET, 0%; in the assay on MINK, 0%; in the assay on MKK7, 0%; in the assay with MKNK1, 0%; in the assay with MKNK2, 0%. Also, the “%Inh” value in the assay with MLCK is reported as 0%; in the assay with MLK1 it was 0%; in the assay on MLK2, 0%; in the assay on MLK3, 4%; with MRCKA, 12%; in the assay with MRCKB, 0%. The “%Inh” value with MST1R is listed as 7%; in the assay with MST1, 0%; in the assay on MST2, 0%; with MST3 it was 0%; in the assay with MST4, 0%; in the assay with MTOR, 2%. The “%Inh” value with MUSK and in the assay with MYLK2 was 0% throughout.

Consider `Fc1cccc(COc2ccc(Nc3ncnc4sc(-c5ccc[nH]5)cc34)cc2Cl)c1` [GW707818], for which the “%Inh” value in the assay on MERTK is listed as 10%; with MET, 0%; in the assay on MINK, 16%; in the assay on MKK7, 8%; with MKNK1, 12%; with MKNK2, 2%. The “%Inh” value with MLCK is recorded as 0%; in the assay with MLK1 it was 7%; in the assay on MLK2 it was 0%; with MLK3 it was 2%; in the assay on MRCKA it was 23%; in the assay on MRCKB, 6%. In addition, the “%Inh” value in the assay on MST1R was determined as 33%; in the assay with MST1, 0%; in the assay on MST2, 18%; in the assay on MST3, 8%; with MST4, 0%; in the assay with MTOR, 13%. Further, the “%Inh” value in the assay on MUSK is given as 0%; in the assay with MYLK2, 14%.

With `c1ccc(-c2ccc3c(-c4ccnc(Nc5ccc6c(c5)OCCO6)n4)cnn3n2)cc1` [GW818941], the “%Inh” value in the assay with MERTK turned out to be 58%; in the assay with MET, 100%; with MINK, 0%; with MKK7, 21%; in the assay with MKNK1, 0%; in the assay on MKNK2, 2%. For the same compound, the “%Inh” value in the assay with MLCK worked out at 4%; with MLK1, 12%; with MLK2, 39%; with MLK3, 28%; in the assay with MRCKA it was 11%; with MRCKB it was 6%. Further, the “%Inh” value is reported as 41% in the assay with MST1R; 23% in the assay on MST1; 4% with MST2; 1% in the assay on MST3; 0% in the assay with MST4; 17% in the assay on MTOR. The figures for the “%Inh” value in the assay on MUSK and with MYLK2 were 16% and 27%, respectively.

Source of the values: paper PMC5540273 (PLoS ONE, 2017).
